Experiment [1] is described as follows: qHTS assay to identify small molecule antagonists of the estrogen related receptor (ERR) signaling pathway from Tox21 library - cell viability counter screen (AID 1224834). Further: nearly all actives have a fitted effect of over 30% in size. Further: potency means the concentration at half of the fitted maximal effect. In short, it runs like this: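 Cytotoxicity of test substances is gauged in the same ERR cells used for the antagonist screen, after 17.5 h of compound treatment at 37 C, by CellTiter-Fluor fluorescence measured after 30 min.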
Background: qHTS replaces the single test concentration by a dilution series.

Experiment [2] concerns the target Luciferin 4-monooxygenase (Photinus pyralis) (UniProt P08659). The experiment is described as follows: qHTS assay to identify small molecule inhibitors of firefly luciferase (AID 1224835). Further: nearly all actives have a fitted effect of over 25% in size. Further: potency means the concentration at half of the fitted maximal effect. In short, it runs like this: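 Biochemical qHTS: compounds run as interplate titrations against purified firefly enzyme, with D-luciferin and ATP each at its KM concentration. Light output recorded by CCD imaging.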

The nature of experiment [3]: qHTS assay to identify small molecule agonists of the constitutive androstane receptor (CAR) signaling pathway - cell viability counter screen (AID 1224836). Further: nearly all actives have a fitted effect of over 45% in size. Further: potency means the concentration at half of the fitted maximal effect. The gist of the method: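 Double-stable HepG2 hepatoma cells (hCAR plus CYP2B6-2.2kb) are treated for 23 h at 37 C with test compounds in 15-point concentration series. PK11195 at 0.75 uM final is co-added. Cell viability is quantified by CellTiter-Fluor.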

A short description of experiment [4]: qHTS assay to identify small molecule antagonists of the constitutive androstane receptor (CAR) signaling pathway - cell viability counter screen (AID 1224837). Further: nearly all actives have a fitted effect of over 45% in size. Further: potency means the concentration at half of the fitted maximal effect. In short, it runs like this:
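Multiplexed cytotoxicity read-out for the CAR antagonist screen: double-stable HepG2-CYP2B6-hCAR cells co-treated with 50 nM CITCO (final) and compound over 15 concentrations, incubated 23 hr, then assessed by CellTiter-Fluor fluorescence.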

Experiment [5] concerns the target Nuclear receptor subfamily 1 group I member 3 (Homo sapiens) (UniProt Q14994). Description: qHTS assay to identify small molecule antagonists of the constitutive androstane receptor (CAR) signaling pathway (AID 1224838). Further: nearly all actives have a fitted effect of over 40% in size. Further: potency means the concentration at half of the fitted maximal effect. In short, it runs like this: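 Compounds were titrated across 15 concentrations onto HepG2 cells double-stably expressing hCAR and a CYP2B6-2.2kb reporter, together with 50 nM CITCO (final). After 24 h at 37 C, luciferase activity was measured by luminescence.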

The nature of experiment [6]: qHTS assay to identify small molecule antagonists of the estrogen related receptor signaling pathway with the pleiotropic PPARgamma coactivator (PGC) from Tox21 10K library - cell viability counter screen (AID 1224840; active means well fitted cell-killing curve with a large enough effect in the repeat runs, not every such curve was filed as active; further: nearly all actives have a fitted effect of over 40% in size; further: potency means the concentration at half of the fitted maximal effect). The gist of the method:
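Step one, plate 2,000 PGC/ERR cells per well; step two, incubate 6 h at 37 C/5% CO2; step three, pin-transfer compounds; step four, incubate 17.5 h; step five, add CellTiter-Fluor and read fluorescence after 30 min.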

Experiment [7] is described as follows: qHTS assay to identify small molecule antagonists of the estrogen related receptor signaling pathway with the pleiotropic PPARgamma coactivator (PGC) from Tox21 10K library (AID 1224841; call rule not given here; further: actives are mostly falling curves and most rising ones were filed inactive; nearly all actives have a fitted effect of over 50% in size). In short, it runs like this:
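Antagonism in this quantitative HTS is taken from loss of luciferase signal in PGC/ERR cells. Cells (2,000/well) are treated with compounds in DMSO after a 6 h settling period and read by One-Glo luminescence after 18 h.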

Experiment [8] addresses Thyrotropin receptor (Homo sapiens) (UniProt P16473). The experiment is described as follows: qHTS assay to identify small molecule agonists of the thyroid stimulating hormone receptor (TSHR) signaling pathway (AID 1224843; calls by dose curve; further: nearly all actives have a fitted effect of over 45% in size; further: potency means the concentration at half of the fitted maximal effect). The gist of the method: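 Steps: seed 800 TSHR-HEK293 cells per well; add test compound and hold 30 min at ambient temperature; dispense cAMP-d2 then anti-cAMP cryptate; incubate 1 h at ambient; measure fluorescence intensity.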

A short description of experiment [9]: qHTS assay to identify small molecule agonists of H2AX (AID 1224845; active means well fitted activation curve with a large enough effect in the signal ratio in the repeat runs, not every such curve was filed as active; the % refers to the signal ratio; further: potency means the concentration at half of the fitted maximal effect). The gist of the method:
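Wild-type CHO-K1 cells, plated overnight, exposed 3hr at 37C to 15 concentrations (0.76% DMSO final). Lysed, then HTRF anti-pH2AX (S139) cryptate and anti-H2AX-d2 antibodies, 24 hr room temperature; 665/620 nm emission read.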

A short description of experiment [10]: qHTS assay to identify small molecule antagonists of the estrogen related receptor (ERR) signaling pathway from Tox21 library (AID 1224848). Further: nearly all actives have a fitted effect of over 50% in size. In short, it runs like this:
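Luminescent reporter read-out (ONE-Glo) from NTP's ERR cell line after 18 h treatment at 37 C with DMSO-dissolved Tox21 compounds; cells pre-plated 6 h beforehand at 2,000 per well.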

A short description of experiment [11]: qHTS RealTime-Glo MT Cell Viability Assay in HepG2 cells - 24 hour (AID 1224867). Further: nearly all actives have a fitted effect of over 50% in size. Further: potency means the concentration at half of the fitted maximal effect. In short, it runs like this: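 Viability was tracked continuously by NanoLuc luminescence from prosubstrate reduced by living HepG2 cells, at successive time points over 40 h of compound exposure. Cells with reagent were preincubated 5 h at 37 °C before compound addition.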
The nature of experiment [12]: A CellTox Green Cytotoxicity Assay to monitor cytotoxicity in HEK293 cells - 0 hour (AID 1224869). Further: nearly all actives have a fitted effect of over 50% in size. In short, it runs like this:
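Cytotoxicity was tracked continuously in HEK293 cells by a DNA-binding dye excluded from viable cells. Compounds were transferred in DMSO 5 h after seeding; fluorescence was recorded at intervals up to 40 h.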

Experiment [13] has as its target Nuclear receptor subfamily 1 group I member 3 (Homo sapiens) (UniProt Q14994). The experiment is described as follows: qHTS assay to identify small molecule agonists of the constitutive androstane receptor (CAR) signaling pathway (AID 1224839). Further: nearly all actives have a fitted effect of over 15% in size. Further: potency means the concentration at half of the fitted maximal effect. The gist of the method:
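Readout: firefly luciferase luminescence via ONE-Glo. System: HepG2 double-stable for hCAR and CYP2B6-2.2kb. Conditions: 15-point compound titration, PK11195 at 0.75 uM final, 24 h incubation.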

The nature of experiment [14]: qHTS assay to identify small molecule agonists of H2AX - cell viability counter screen (AID 1224847; calls by dose curve; further: nearly all actives have a fitted effect of over 30% in size; further: potency means the concentration at half of the fitted maximal effect). The gist of the method:
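For this counter screen, overnight-attached CHO-K1 cells received test compounds (15 concentrations, 0.76% DMSO final); 3 hr later at 37C, CellTiter-Glo reagent was added and luminescence recorded after 30 min at room temperature.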

The nature of experiment [15]: qHTS RealTime-Glo MT Cell Viability Assay in HEK293 cells - 32 hour (AID 1224868). Further: nearly all actives have a fitted effect of over 50% in size. Further: potency means the concentration at half of the fitted maximal effect. The gist of the method: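 Viability tracked continuously by luminescence as live cells reduce a prosubstrate for NanoLuc; HEK293 cells preincubated 5 h, compound-treated at 37 C, and read at 0, 8, 16, 24, 32 and 40 h.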
A short description of experiment [16]: qHTS assay to identify small molecule agonists of the hypoxia (HIF-1) signaling pathway - cell viability counter screen (AID 1224844; calls by dose curve; further: nearly all actives have a fitted effect of over 50% in size; further: potency means the concentration at half of the fitted maximal effect). The gist of the method:
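Tox21 10K compounds were added to HRE-bla ME-180 cells (0.5% dialyzed FBS) and incubated 17 hrs at 37C; ATP-based CellTiter-Glo luminescence then reported cell viability in the same wells.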

The nature of experiment [17]: qHTS assay to identify small molecule agonists of the estrogen related receptor (ERR) signaling pathway from Tox21 library (AID 1224849; calls by dose curve; further: nearly all actives have a fitted effect of over 15% in size). As to conditions: ERR reporter cell line, ONE-Glo luciferase, 18 h; at 92.4 µM (top of the series) unless noted. The gist of the method: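 Agonist signal is luciferase luminescence from an ERR reporter cell line treated 18 h at 37 C with DMSO-dissolved compounds, read 30 min after ONE-Glo addition at room temperature.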

A short description of experiment [18]: qHTS RealTime-Glo MT Cell Viability Assay in HepG2 cells - 40 hour (AID 1224870). Further: nearly all actives have a fitted effect of over 50% in size. Further: potency means the concentration at half of the fitted maximal effect. The gist of the method: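 HepG2 cells (600/well) mixed with RealTime-Glo MT reagent, settled 5 h at 37 C/5% CO2 before compound addition. Nonlytic NanoLuc luminescence from viable-cell prosubstrate reduction read repeatedly during 40 h treatment at 37 C.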
A short description of experiment [19]: qHTS assay to identify small molecule agonists of the hypoxia (HIF-1) signaling pathway (AID 1224846; active means well fitted activation curve with a large enough effect in the signal ratio in the repeat runs, not every such curve was filed as active; the % refers to the signal ratio). In short, it runs like this: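 Steps: seed ME-180 HRE-bla cells (2,000/well, 0.5% dialyzed FBS); incubate 5 hrs at 37C; pin-transfer compounds or DMSO; incubate 17 hrs; add LiveBLAzer B/G substrate CCF4-AM; measure reporter activation by FRET.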
Experiment [20] is described as follows: qHTS assay to identify small molecule agonists of the estrogen related receptor signaling pathway with the pleiotropic PPARgamma coactivator (PGC) from Tox21 10K library (AID 1224842). Further: nearly all actives have a fitted effect of over 15% in size. The gist of the method:
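PGC/ERR reporter cell line, 2,000 cells per well, incubated 6 h at 37 C before 23 nL compound in DMSO was added. After 18 h at 37 C, One-Glo luminescence read following 30 min at room temperature.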

Consider eight molecules from PubChem BioAssay (Tox21).

Structures are written as SMILES. Values without a mark were called inactive. Results filed as inconclusive are left out. Activity calls are given as the source filed them. Unless noted, the call rests on the fitted dose curve; in most records, active means well fitted curve in the direction sought with a large enough effect in the repeat runs; inconclusive means weak or mixed curves; inactive means no such curve, though single readings can be large; an effect the other way counts as inactive or inconclusive.
On the % scale 0 is the no-effect control and ±100 the full control effect.

Sequence of Thyrotropin receptor (Homo sapiens) (P16473 whole entry, looked up): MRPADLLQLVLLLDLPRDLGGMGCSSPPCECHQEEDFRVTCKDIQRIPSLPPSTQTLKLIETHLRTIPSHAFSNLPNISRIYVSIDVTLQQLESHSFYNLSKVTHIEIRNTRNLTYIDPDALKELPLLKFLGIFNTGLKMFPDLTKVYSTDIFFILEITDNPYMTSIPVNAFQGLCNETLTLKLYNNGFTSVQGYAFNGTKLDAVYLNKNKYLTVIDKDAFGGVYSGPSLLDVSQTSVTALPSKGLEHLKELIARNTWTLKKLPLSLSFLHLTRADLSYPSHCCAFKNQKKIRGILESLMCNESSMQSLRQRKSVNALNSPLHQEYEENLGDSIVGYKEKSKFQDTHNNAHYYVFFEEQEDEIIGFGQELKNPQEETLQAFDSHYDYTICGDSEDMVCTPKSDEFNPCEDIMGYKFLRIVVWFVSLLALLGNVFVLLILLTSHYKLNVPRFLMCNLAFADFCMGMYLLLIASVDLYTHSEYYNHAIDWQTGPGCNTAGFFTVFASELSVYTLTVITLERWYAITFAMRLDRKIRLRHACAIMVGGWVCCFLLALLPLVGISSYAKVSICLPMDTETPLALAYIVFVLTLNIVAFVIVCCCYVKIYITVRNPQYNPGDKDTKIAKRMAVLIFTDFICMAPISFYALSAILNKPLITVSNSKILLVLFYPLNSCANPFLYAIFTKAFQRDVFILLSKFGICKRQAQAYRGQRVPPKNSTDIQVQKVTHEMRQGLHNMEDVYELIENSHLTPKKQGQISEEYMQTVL
Sequence of Nuclear receptor subfamily 1 group I member 3 (Homo sapiens) (Q14994 whole entry, looked up): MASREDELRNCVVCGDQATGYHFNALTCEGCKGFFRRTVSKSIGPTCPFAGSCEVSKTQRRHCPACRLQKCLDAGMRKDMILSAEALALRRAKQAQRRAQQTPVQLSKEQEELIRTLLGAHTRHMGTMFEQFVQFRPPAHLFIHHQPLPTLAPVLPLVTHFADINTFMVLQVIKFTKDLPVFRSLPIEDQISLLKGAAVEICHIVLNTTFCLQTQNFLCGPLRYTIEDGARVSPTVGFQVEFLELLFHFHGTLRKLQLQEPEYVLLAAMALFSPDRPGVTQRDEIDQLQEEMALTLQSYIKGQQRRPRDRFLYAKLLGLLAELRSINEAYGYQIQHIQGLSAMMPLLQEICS
Sequence of Luciferin 4-monooxygenase (Photinus pyralis) (P08659 whole entry, looked up): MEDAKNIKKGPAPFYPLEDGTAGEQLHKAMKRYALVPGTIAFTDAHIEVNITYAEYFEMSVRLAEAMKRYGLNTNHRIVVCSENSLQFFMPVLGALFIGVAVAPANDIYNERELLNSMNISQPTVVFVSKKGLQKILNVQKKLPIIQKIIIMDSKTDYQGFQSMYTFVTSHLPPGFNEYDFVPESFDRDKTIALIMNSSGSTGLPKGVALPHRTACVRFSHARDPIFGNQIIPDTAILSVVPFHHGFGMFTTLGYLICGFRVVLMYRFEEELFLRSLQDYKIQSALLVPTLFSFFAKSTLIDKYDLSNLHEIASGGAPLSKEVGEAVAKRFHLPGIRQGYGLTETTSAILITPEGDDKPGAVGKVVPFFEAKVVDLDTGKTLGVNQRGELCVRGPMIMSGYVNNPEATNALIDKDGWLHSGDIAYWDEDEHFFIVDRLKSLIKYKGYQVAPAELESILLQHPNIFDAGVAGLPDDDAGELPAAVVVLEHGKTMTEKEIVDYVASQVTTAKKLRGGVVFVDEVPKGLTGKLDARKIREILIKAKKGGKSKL

With `Clc1ccc(-c2ccc(Cl)c(Cl)c2Cl)c(Cl)c1Cl`, the Potency entry in [1], in experiment [2], in [3], in [4], in [5] and in experiment [6] was “inactive” in each case. Further, the Potency entry in experiment [7], in experiment [8], in experiment [9], in experiment [10], in experiment [11] and in [12] was “inactive” throughout.

On to `CCOCn1c(-c2ccc(Cl)cc2)c(C#N)c(Br)c1C(F)(F)F`, for which the Potency in [1] is 4.86 µM (active); in [3], 4.33 µM (active); in [4], 4.33 µM (active); in experiment [5] it was 4.86 µM (active); in [6], 5.45 µM (active); in experiment [14] it was 2.53 µM (active). The Potency in [15] is 4.36 µM (active). For the same molecule, the Potency entry in experiment [2], in experiment [13] and in experiment [12] was “inactive” each time.

On to `C[CH2][Hg][N]1C(=O)C2C(C1=O)C1(Cl)C(Cl)=C(Cl)C2(Cl)C1(Cl)Cl` (configuration not stated), for which the Potency in experiment [1] was 13 µM (active); in [2] it was 5.35 µM (active); in experiment [3], 14.6 µM (active); in [4] it was 13 µM (active); in experiment [5] it was 11.6 µM (active); in experiment [6], 13 µM (active). For the same molecule, the Potency in experiment [16] was 2.33 µM (active); in experiment [14], 13.5 µM (active); in experiment [11], 6.57 µM (active); in experiment [15] it was 2.33 µM (active); in experiment [18] it was 6.57 µM (active). The activation is -23.5% [at 19 µM] in experiment [13] and -16.4% [at 19 µM] in [8]. Further, the activity change, positive = activation in experiment [17] is -76.3% [at 19 µM].

As for `CC(C)(C)OO`, the Potency result in experiment [1], in [2], in [3], in experiment [4], in [5] and in experiment [13] was “inactive” throughout. Besides, the Potency result in [6], in experiment [8], in [9], in experiment [14], in experiment [11] and in experiment [15] was “inactive” each time. The Potency entry in [12] and in experiment [18] was “inactive” each time. The molecule was called inactive in [19].

For the molecule `c1ccc2c(c1)OCC(C1=NCCN1)O2` (configuration not stated), the Potency in [1] is 21.1 µM (active); in experiment [3] it was 23.7 µM (active); in experiment [4], 29.8 µM (active); in experiment [5] it was 21.1 µM (active); in experiment [6], 21.1 µM (active); in [8], 15 µM (active). Moreover, the Potency in [9] is 49.2 µM (active). The Potency entry in [2], in experiment [13] and in experiment [12] was “inactive” throughout.

`CCCCCCCCCCBr`: the Potency entry in experiment [1], in experiment [2], in experiment [3], in experiment [4], in [6] and in [7] was “inactive” throughout. Further, the Potency entry in experiment [20], in experiment [10], in [11], in [12] and in experiment [18] was “inactive” each time. Besides, in [19], the call was inactive. Also, the activity change, positive = activation in [17] is 1.61%.

Turning to `Cc1cc(C(F)(C(F)(F)F)C(F)(F)F)ccc1NC(=O)c1cccc(I)c1C(=O)NC(C)(C)CS(C)(=O)=O`, the Potency result in experiment [1], in experiment [2], in experiment [3], in experiment [4], in experiment [13] and in [6] was “inactive” each time. The Potency entry in experiment [20], in [8], in experiment [9], in experiment [14], in experiment [11] and in experiment [12] was “inactive” each time. Further, in experiment [18], the Potency result was “inactive”. Further, the outcome in experiment [19] was inactive. Further, in [17], the activity change, positive = activation was -22.4% [at 42.5 µM].

For `c1ccc2cc3c(cc2c1)-c1cccc2cccc-3c12`, the Potency entry in [1], in [2], in experiment [3], in experiment [4], in [5] and in experiment [7] was “inactive” throughout. In addition, the Potency result in experiment [16], in experiment [9], in experiment [14], in experiment [10], in experiment [11] and in experiment [12] was “inactive” in each case. Moreover, the Potency in experiment [13] was 0.955 µM (active).
